Data on eight compounds can be found in PubChem BioAssay (NCI).

Among the test systems are SR leukemia; RPMI-8226 leukemia; OVCAR-8 ovarian; OVCAR-5 ovarian; SK-OV-3 ovarian; IGROV1 ovarian; OVCAR-3 ovarian; HS 578T breast; NCI/ADR-RES ovarian; T-47D breast; BT-549 breast; MDA-MB-435 melanoma; SW-620 colon; MCF7 breast; HCT-116 colon; HCC-2998 colon; KM12 colon.
Common to all, as to assay: NCI-60 one-dose screen, 48 h (100 = growth as untreated, 0 = no growth, -100 = all killed)
What all share (conditions): 10 µM unless noted

About 83,000 compounds went through this panel and 20% of them were active in at least one assay; those are over-represented in the sample as a whole.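 For each line, cells grew in 96-well plates with the test compound present at a single concentration for 48 hours.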 Unmarked numbers belong to inactive results. Calls of active or inactive are those of the source. Rule for the calls: active = growth percent below 10; inactive = the rest.

For `COc1cc(Nc2c(C#N)cnn3cc(-c4cnn(CC(C)(C)O)c4)cc23)ccc1Cl`, the growth in the assay with SR leukemia was 24.3%; in the assay with RPMI-8226 leukemia it was 40.2%; in the assay on OVCAR-8 ovarian it was 46.9%; in the assay with OVCAR-5 ovarian it was 43.8%; in the assay on SK-OV-3 ovarian it was 4.19% (active); in the assay on IGROV1 ovarian it was 4.87% (active). In addition, the growth was 57.6% in the assay on OVCAR-3 ovarian; 61.9% in the assay with HS 578T breast; 46.5% with NCI/ADR-RES ovarian; 45.1% in the assay with T-47D breast; 85.5% with BT-549 breast; 38.3% with MDA-MB-435 melanoma. Further, the growth was 56.5% with SW-620 colon; 48% with MCF7 breast; 40.2% in the assay on HCT-116 colon; 84.8% in the assay on HCC-2998 colon; 19.1% in the assay with KM12 colon.
Regarding `NS(=O)(=O)c1ccc(Nc2nc(N/N=C/c3c[nH]c4ccccc34)nc(Nc3ccccc3)n2)cc1`, the growth with SR leukemia is 12.1%; with RPMI-8226 leukemia it was -5.69% (active); in the assay on OVCAR-8 ovarian, 37.8%; with OVCAR-5 ovarian, 87.8%; with SK-OV-3 ovarian, 90.8%; with IGROV1 ovarian it was 33.9%. Also, the growth was 26.7% with OVCAR-3 ovarian; 42.2% in the assay with HS 578T breast; 93.5% with NCI/ADR-RES ovarian; 35.3% with T-47D breast; 48.8% in the assay with BT-549 breast; 31.3% with MDA-MB-435 melanoma. The growth is 49% in the assay with SW-620 colon; 18.8% in the assay with MCF7 breast; 15.9% with HCT-116 colon; 52.6% in the assay with HCC-2998 colon; 27.3% in the assay with KM12 colon.
`NS(=O)(=O)c1ccc(-n2cc(CN3CCNCC3)nn2)cc1`: the growth is 100% in the assay on SR leukemia; 110% in the assay with RPMI-8226 leukemia; 110% with OVCAR-8 ovarian; 106% with OVCAR-5 ovarian; 110% in the assay with SK-OV-3 ovarian; 112% in the assay on IGROV1 ovarian. Moreover, the growth in the assay on OVCAR-3 ovarian is 111%; in the assay on HS 578T breast it was 111%; in the assay with NCI/ADR-RES ovarian it was 111%; with T-47D breast it was 107%; in the assay with BT-549 breast it was 110%; in the assay with MDA-MB-435 melanoma, 106%. For the same compound, the growth in the assay with SW-620 colon is 109%; in the assay on MCF7 breast, 98.9%; with HCT-116 colon, 107%; in the assay on HCC-2998 colon, 101%; in the assay on KM12 colon, 105%.
For the compound `O=C(O)c1ccc(-n2cc(CNc3cc(F)c(F)c(F)c3)c(-c3ccc(F)cc3)n2)cc1`, the growth with SR leukemia is 78.1%; in the assay on RPMI-8226 leukemia, 76.3%; with OVCAR-8 ovarian it was 83.9%; with OVCAR-5 ovarian, 108%; with SK-OV-3 ovarian, 116%; in the assay with IGROV1 ovarian, 91.9%. The growth in the assay on OVCAR-3 ovarian is 96.3%; in the assay with HS 578T breast, 97.5%; in the assay with NCI/ADR-RES ovarian, 97.8%; in the assay on T-47D breast, 85.5%; in the assay with BT-549 breast it was 107%; in the assay with MDA-MB-435 melanoma, 96.1%. The growth with SW-620 colon is 103%; with MCF7 breast it was 58.3%; in the assay with HCT-116 colon, 88.5%; in the assay with HCC-2998 colon, 102%; in the assay on KM12 colon it was 92.9%.
`CS(=O)(=O)Nc1cc(-c2ccc3ncc(C#N)c(N[C@H](CO)c4ccccc4)c3c2)cnc1Cl`: the growth in the assay on SR leukemia was 20.7%; with RPMI-8226 leukemia it was 64.2%; with OVCAR-8 ovarian, 56.2%; with OVCAR-5 ovarian it was 74.1%; with SK-OV-3 ovarian, 81.1%; with IGROV1 ovarian it was 3.75% (active). In addition, the growth in the assay on OVCAR-3 ovarian is 24%; in the assay on HS 578T breast it was 13.7%; with NCI/ADR-RES ovarian, 97.8%; in the assay on T-47D breast, 28.3%; in the assay with BT-549 breast, 33.9%; in the assay with MDA-MB-435 melanoma it was 47.2%. Moreover, the growth in the assay with SW-620 colon was 26.6%; with MCF7 breast it was 17.7%; in the assay on HCT-116 colon, 25.7%; with HCC-2998 colon it was 42.1%; in the assay with KM12 colon, 70.2%.
Turning to `CS(=O)(=O)c1ccc(-c2nn(-c3ccccc3)cc2/C=N/NC(=O)c2nc(N)n[nH]2)cc1`, the growth in the assay on SR leukemia was 69.7%; in the assay with RPMI-8226 leukemia, 83.3%; with OVCAR-8 ovarian, 101%; in the assay on OVCAR-5 ovarian it was 94.8%; with SK-OV-3 ovarian, 112%; with IGROV1 ovarian, 90.8%. For the same compound, the growth is 97.1% in the assay with OVCAR-3 ovarian; 111% in the assay on HS 578T breast; 98.9% in the assay with NCI/ADR-RES ovarian; 101% in the assay on T-47D breast; 103% with BT-549 breast; 91.9% in the assay with MDA-MB-435 melanoma. Further, the growth in the assay with MCF7 breast is 88.3%; with HCT-116 colon it was 94.8%; with HCC-2998 colon it was 117%; in the assay with KM12 colon, 94.7%.
On to `C#CCNC1CCC(c2csc(C#C)n2)=C1C` (stereo not given), for which the growth in the assay on SR leukemia was 2.46% (active); in the assay on RPMI-8226 leukemia it was -28.1% (active); with OVCAR-8 ovarian, 40.5%; in the assay with OVCAR-5 ovarian, 76%; with SK-OV-3 ovarian it was 92.7%; in the assay on IGROV1 ovarian, -63.6% (active). The growth in the assay on OVCAR-3 ovarian is -21.9% (active); in the assay with HS 578T breast it was 90.7%; in the assay with NCI/ADR-RES ovarian, 33.9%; in the assay on T-47D breast it was 65.3%; with BT-549 breast it was 86.3%; in the assay with MDA-MB-435 melanoma, 99.2%. Also, the growth with SW-620 colon is 108%; with MCF7 breast, 61.1%; in the assay with HCT-116 colon, 80.9%; in the assay with HCC-2998 colon, 107%; in the assay on KM12 colon, 19.1%.
Regarding `O=C(CCn1cc[n+](CC(=O)c2ccc(-c3ccccc3)cc2)c1)Nc1cccc2cccnc12`, the growth in the assay on SR leukemia was 79.8%; in the assay on RPMI-8226 leukemia, 34%; in the assay with OVCAR-8 ovarian it was 82.4%; with OVCAR-5 ovarian it was 91.7%; in the assay on SK-OV-3 ovarian, 74.6%; with IGROV1 ovarian, 36.4%. For the same compound, the growth is 51.9% in the assay with OVCAR-3 ovarian; 71.3% in the assay on HS 578T breast; 99.7% in the assay on NCI/ADR-RES ovarian; 42.4% in the assay on T-47D breast; 57.2% with BT-549 breast; 87.2% with MDA-MB-435 melanoma. Further, the growth is 85.8% with SW-620 colon; 58% in the assay on MCF7 breast; 84.5% with HCT-116 colon; 68.4% in the assay on HCC-2998 colon; 42.9% in the assay on KM12 colon.
